Assay results taken from PubChem BioAssay (NCATS).
Results filed as inconclusive are left out. A call without a number means that no potency is given here. The source made the active and inactive calls. The call rests on the fitted dose curve; in most records, active means well fitted activation curve with a large enough effect; inconclusive means small, poorly fitted or top-dose-only effect; inactive means flat fitted curve, though single readings scatter.

These compounds were tested against Cellular tumor antigen p53 (Homo sapiens) (UniProt P04637) (assay: Primary qHTS for small molecule compounds that upregulate eGFP-tagged delta133p53alpha (in C-terminal) cells. (AID 2060324)). Settings: NCI-H358 delta133p53alpha-eGFP (C-terminal tag), GFP fluorescence imaging, 24 h; series mostly up to 57.5 µM.
Sequence of Cellular tumor antigen p53 (Homo sapiens) (P04637 whole entry, looked up): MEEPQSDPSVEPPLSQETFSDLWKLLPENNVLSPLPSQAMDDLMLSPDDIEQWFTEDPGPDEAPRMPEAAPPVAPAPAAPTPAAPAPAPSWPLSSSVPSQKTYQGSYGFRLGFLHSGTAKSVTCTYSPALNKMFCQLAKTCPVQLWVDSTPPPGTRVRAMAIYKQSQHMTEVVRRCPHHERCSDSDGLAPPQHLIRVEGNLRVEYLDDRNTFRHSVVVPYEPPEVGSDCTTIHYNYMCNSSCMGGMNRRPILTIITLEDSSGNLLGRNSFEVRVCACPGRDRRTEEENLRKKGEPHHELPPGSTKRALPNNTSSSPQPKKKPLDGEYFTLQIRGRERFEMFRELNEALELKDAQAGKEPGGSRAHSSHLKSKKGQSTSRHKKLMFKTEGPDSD
Method in brief: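 In this qHTS, GFP-tagged delta133p53alpha levels are measured in fixed NCI-H358 cells after 24 h compound exposure at 37 °C. The cells are pre-induced with 100 ng/ml doxycycline, and signal is normalized to DMSO-treated wells as 0%.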
`CCCCC#Cc1nc(NC)c2ncn([C@@H]3O[C@H](CO)[C@@H](O)[C@H]3O)c2n1` was tested, and the Potency was “inactive”.
For `CCn1cc(C(=O)O)c(=O)c2cc3c(cc21)OCO3`, the Potency was “inactive”.
With `NNCCc1ccccc1` the Potency was “inactive”.
With `O=C(c1cc(O)c(O)c([N+](=O)[O-])c1)c1ccccc1F` the Potency was “inactive”.
With `COc1cc(/C=C(\C#N)C(=O)Nc2nnc(C(F)(F)F)s2)ccc1OCc1ccc(C(F)(F)F)cc1C(F)(F)F` the Potency was “inactive”.
In the case of `O=c1ccc2ccc(O)c(O)c2o1`, the Potency is reported as “inactive”.
With `Clc1ccc2c(N3CCN(CCCN4CCN(c5ccnc6cc(Cl)ccc56)CC4)CC3)ccnc2c1` the Potency was “inactive”.
In the case of `Cn1c(=O)c2[nH]c(-c3ccc(S(=O)(=O)O)cc3)nc2n(C)c1=O`, the Potency is reported as “inactive”.
`COc1ccc(NC(=O)/C=C/c2ccc(Cl)cc2)cc1` was tested, and the Potency was “inactive”.
In the case of `CC1(C)NC(=O)N(c2ccc([N+](=O)[O-])c(C(F)(F)F)c2)C1=O`, the Potency is reported as “inactive”.
`Cn1ncc(S(=O)(=O)Cc2ccccc2)c(Br)c1=O` was tested, and the Potency was “inactive”.
With `O=C(O)C1=CCCN(CCON=C(c2ccccc2)c2ccccc2)C1` the Potency was “inactive”.
With `S=c1[nH]c(-c2ccccc2)cn1-c1ccccc1` the Potency was “inactive”.
In the case of `C=Cc1c(C)c2cc3[nH]c(cc4nc(cc5nc(cc1[nH]2)C(C)=C5CCC(=O)O)C(CCC(=O)O)=C4C)c(C)c3C=C`, the Potency is reported as “inactive”.
With `CN(C)C/C=C(/c1ccc(Br)cc1)c1cccnc1` the Potency was “inactive”.
For `NS(=O)(=O)c1cccc2c1c([N+](=O)[O-])cc1nc(O)c(O)nc12`, the Potency was “inactive”.
`CCCCS(=N)(=O)CC[C@H](N)C(=O)O` (stereo partly drawn) was tested, and the Potency was “inactive”.
For `CCCCCCCC/C=C\CCCCCCCC(=O)NCc1ccc(O)c(OC)c1`, the Potency was “inactive”.
